This assay in a line: NCI Yeast Anticancer Drug Screen. Data for the mgt1 strain (AID 153). As to conditions: S. cerevisiae mgt1 mutant growth inhibition, active compounds read high. The procedure:
Growth inhibition of yeast strains with defined genetic alterations is measured as a screen for potential anti-cancer activity. Selected strains with alterations in DNA damage repair or cell cycle control were exposed to compounds and growth inhibition was measured relative to vehicle treated controls. The strain used in this assay is mgt1

The text below walks through data of PubChem BioAssay (NCI).

Molecules are shown by their SMILES. Compounds without any hit were thinned out: in the full panel of roughly 79,000, 15% have a hit. A number with no mark means an inactive call. Calls of active or inactive are those of the source. No stated cut-off is given here; in the data, active means growth inhibition above about 70%; inactive means the rest.

Turning to `O=C(/C(=C/c1ccc(O)cc1)c1ccccc1)c1ccccc1`, the growth inhibition by setting is: (at 1.2 µM) -4%; (at 3.7 µM) -2%; (at 11.0 µM) 51%; (at 33.0 µM) 99% (active); (at 100.0 µM) 89% (active).
Taken in the same sequence, the figures for `CC1CCN(CCC(=O)c2ccc([N+](=O)[O-])cc2)CC1` were -4%, 3%, 6%, 21% and 38%.
Taken in the same sequence, the figures for `CCN(CC)CC(=O)c1ccc2cc(Cl)c3ccccc3c2c1` were 0%, 13%, 99% (active), 99% (active) and 99% (active).
Taken in the same sequence, the figures for `CCCN=Cc1cc(Cc2ccc(O)c(C=NCCC)c2)ccc1O` were 45%, 97% (active), 99% (active), 98% (active) and 97% (active).
Regarding `NC(=S)N1N=C2c3ccccc3CC[C@H]2[C@@H]1c1ccc(Cl)cc1`, the growth inhibition by setting is: (at 1.2 µM) 7%; (at 3.7 µM) -10%; (at 11.0 µM) 0%; (at 33.0 µM) 29%; (at 100.0 µM) 85% (active).
On the same counts, the results for `COc1ccccc1NC(=O)c1ccc(Cl)cc1` are -2%, -1%, 0%, -2% and -10%.
On the same counts, the results for `O=C1C[C@H]2[C@H](c3ccc(Br)cc3)[C@H]3C(=O)c4ccccc4NC(=O)[C@@H]3[C@@]2(O)c2ccccc2N1` are 5%, 11%, 12%, 45% and 36%.
Taken in the same sequence, the figures for `CC(C)=CCC/C(C)=C/CN1C(=O)C=CC1=O` were -3%, 18%, 100% (active), 100% (active) and 100% (active).
